{"source": "PubChem BioAssay (Tox21)", "note": "Results filed as inconclusive are left out. Activity calls are given as the source filed them. The call rests on the fitted dose curve; in most records, active means well fitted curve in the direction sought with a large enough effect in the signal ratio in the repeat runs (not every such curve was filed as active); inconclusive means weak or mixed curves, or a change in a side signal; inactive means no such curve, though single readings can be large or run the other way; the % refers to the signal ratio.", "data": [{"assay": "qHTS assay to identify small molecule agonists of the NFkB signaling pathway (AID 1159509)", "details": "NFkB-bla ME-180 cells, beta-lactamase FRET ratio, 5 h; series mostly up to 61 µM", "excerpt": "National Center for Advancing Translational Sciences [NCATS]\nNIH Chemical Genomics Center [NCGC]\nU.S. Environmental Protection Agency [EPA]\nNational Institutes of Environmental Health Sciences [NIEHS]\nNational Toxicology Program [NTP]\nU.S. Food and Drug Administration [FDA]\nTranscription factors and their stimulated target gene expression play pivotal roles across many cellular processes including responses to environmental stimuli. Proper regulation of associated pathways is critical to maintain cell health and function. Constitutive activation of transcription factor pathways has been implicated in tumors as it may block cellular functions such as apoptosis and lead to invasion and metastasis. One important transcription factor that stimulates gene expression in response to cytokines, UV radiation, and other stimuli is nuclear factor-kappa B (NFkB). To measure activation of the NFkB pathway, the CellSensor NFkB-bla ME-180 cell line (Life Technologies, Carlsbad, CA) that stably expresses beta-lactamase reporter gene under the regulation of a NF-kB response element was used. This assay allows measurement of the NFkB pathway activity induced by compounds in a ME-180 cell line. This system quantitates NF-kB activity using a FRET-based assay system where beta-lactamase expression disrupts FRET, allowing for fluorescent measurement of activity. This cell line has been used to screen the Tox21 10K compound library and to identify compounds that induce the NFkB pathway activity.\nTox21 Assay Protocol Summary:\nNFkB-bla ME-180 cells were dispensed at 2,000 cells/6 uL of assay medium per well into black wall/clear-bottom 1536-well plates using a Multidrop Combi (ThermoFisher Scientific, Waltham, MA) dispenser. After the assay plates were incubated at 37 C and 5% CO2 for an overnight, 23 nL of compounds dissolved in DMSO, positive controls or DMSO only was transferred to the assay plate by a Pintool station (Kalypsys, San Diego, CA). The assay plates were incubated at 37 C and 5% CO2 for 5 hr. One uL of LiveBLAzer B/G FRET substrate (Life Technologies) was added using a Flying Reagent Dispenser (Aurora Discovery, San Diego, CA) and the plates were incubated at room temperature for 1.5 hr. Fluorescence intensity (405 nm excitation, 460 nm and 530 nm emissions) was measured using an Envision plate reader (PerkinElmer, Shelton, CT).", "values": [{"smiles": "NS(=O)(=O)c1cc(C(=O)O)c(NCc2ccco2)cc1Cl", "outcome": "inactive"}, {"smiles": "NC(=O)c1ccccc1O", "outcome": "inactive"}, {"smiles": "O=S(=O)(O)NC1CCCCC1", "outcome": "inactive"}, {"smiles": "O=C(c1ccccc1)C(O)c1ccccc1", "note": "(stereo not given)", "outcome": "inactive"}, {"smiles": "CCCCC1C(=O)N(c2ccccc2)N(c2ccccc2)C1=O", "outcome": "inactive"}, {"smiles": "COc1ccc2[nH]cc(CCNC(C)=O)c2c1", "outcome": "inactive"}, {"smiles": "Oc1ccc(/C=C/c2cc(O)cc(O)c2)cc1", "outcome": "inactive"}, {"smiles": "O=C(O)CS", "outcome": "inactive"}, {"smiles": "NNC(=O)c1ccncc1", "outcome": "inactive"}, {"smiles": "Nc1ccc(C(=O)O)cc1", "outcome": "inactive"}, {"smiles": "O=C(O)c1[nH]n(-c2ccc(S(=O)(=O)O)cc2)c(=O)c1N=Nc1ccc(S(=O)(=O)O)cc1", "outcome": "inactive"}, {"smiles": "CNC[C@H](O)c1cccc(O)c1", "outcome": "inactive"}, {"smiles": "CCC1(c2ccccc2)C(=O)NCNC1=O", "outcome": "inactive"}, {"smiles": "Nc1ccc(S(=O)(=O)c2ccc(N)cc2)cc1", "outcome": "inactive"}, {"smiles": "CCOc1ccc(NC(=O)CC(C)O)cc1", "note": "(stereo not given)", "outcome": "inactive"}, {"smiles": "C[C@]12C=CC(=O)C=C1CC[C@@H]1[C@@H]2[C@@H](O)C[C@@]2(C)[C@H]1CC[C@]2(O)C(=O)CO", "outcome": "inactive"}, {"smiles": "Nc1ccc(O)c(C(=O)O)c1", "outcome": "inactive"}, {"smiles": "O=c1ccc2ccccc2o1", "outcome": "inactive"}, {"smiles": "Cn1cc[nH]c1=S", "outcome": "inactive"}, {"smiles": "CC(O)C(=O)O", "note": "(stereo not given)", "outcome": "inactive"}, {"smiles": "Cc1cc(=O)n(-c2ccccc2)n1C", "outcome": "inactive"}, {"smiles": "O=S(=O)(O)c1ccc2cc(O)ccc2c1", "outcome": "inactive"}, {"smiles": "CC(C)(Oc1ccc(C2CC2(Cl)Cl)cc1)C(=O)O", "note": "(stereo not given)", "outcome": "inactive"}, {"smiles": "CCCCOC(=O)CC(CC(=O)OCCCC)(OC(C)=O)C(=O)OCCCC", "outcome": "inactive"}, {"smiles": "O=C(O)CCCCC(=O)O", "outcome": "inactive"}, {"smiles": "COc1c2occc2cc2ccc(=O)oc12", "outcome": "inactive"}, {"smiles": "OCCc1ccccc1", "outcome": "inactive"}, {"smiles": "C/C=C/c1ccc(OC)cc1", "outcome": "inactive"}, {"smiles": "Cc1ccc(O)cc1", "outcome": "inactive"}, {"smiles": "Cn1c(=O)c2[nH]cnc2n(C)c1=O", "outcome": "inactive"}, {"smiles": "Cc1cc(=O)[nH]c(=S)[nH]1", "outcome": "inactive"}, {"smiles": "O=C(C1CCCCC1)N1CC(=O)N2CCc3ccccc3C2C1", "note": "(stereo not given)", "outcome": "inactive"}, {"smiles": "N=C(N)c1ccc(OCCCCCOc2ccc(C(=N)N)cc2)cc1", "outcome": "inactive"}, {"smiles": "O=C(O)c1cc(N=Nc2ccc(S(=O)(=O)Nc3ccccn3)cc2)ccc1O", "outcome": "inactive"}, {"smiles": "NC(N)=O", "outcome": "inactive"}, {"smiles": "NC(=O)c1cnccn1", "outcome": "inactive"}, {"smiles": "CCCN(CCC)S(=O)(=O)c1ccc(C(=O)O)cc1", "outcome": "inactive"}, {"smiles": "Cc1cn([C@H]2C[C@H](N=[N+]=[N-])[C@@H](CO)O2)c(=O)[nH]c1=O", "outcome": "inactive"}, {"smiles": "O=C(O)/C=C\\C(=O)O", "outcome": "inactive"}, {"smiles": "CC(=O)NS(=O)(=O)c1ccc(N)cc1", "outcome": "inactive"}]}]}
